# This is a sample that favours compounds with a hit; in the whole collection about 19% have one here.
# IL1B secr inh: qHTS for Inhibitors of Inflammasome Signaling: IL-1-beta AlphaLISA Primary Screen; THP-1 LPS/ATP IL-1B secretion, AlphaLISA, 16 h; hits give low values; activity change, % at 57.5 µM; 360,000 tested, 4.7% active; AID 743279, 2014; in the data active means activity change below about -50%; inconclusive means mostly about -30% to -49%
#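 Secreted IL-1B measured by AlphaLISA bead assay after 16 h compound exposure of THP-1 cells; compounds (final up to 57.5 uM) added 1 h before LPS (250 ng/mL) and ATP (1.25 mM) stimulation; lower signal means less secretion.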
# TDP1 cell CPT: qHTS for Inhibitors of human tyrosyl-DNA phosphodiesterase 1 (TDP1): qHTS in cells in presence of CPT. chicken DT40 Tdp1-/-;hTDP1 cells + 20 nM CPT, ATP luminescence, 48 h. Potency, µM (top dose mostly 46.2 µM), usual class: inhibitors. 420,000 tested, 12% active. AID 686979, 2013; further: nearly all actives have a fitted effect of over 55% in size
#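 Chicken DT40 Tdp1-/- cells complemented with human TDP1, 400 cells/well, exposed to compounds plus 20 nM camptothecin for at least 48 h at 37 C; viability read as ATP content by CellTiter-Glo luminescence.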
# TDP1 cell noCPT: qHTS for Inhibitors of human tyrosyl-DNA phosphodiesterase 1 (TDP1): qHTS in cells in absence of CPT. 420,000 tested, 15% active. Potency, µM (series often up to 46.2 µM), most hits filed as inhibitors. DT40 Tdp1-/- hTDP1 cells, no CPT, ATP luminescence, 48 h; further: nearly all actives have a fitted effect of over 55% in size
#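 No-CPT arm: Tdp1-/-;hTDP1 DT40 cells (400/well) plus compounds, incubated ≥48 hr at 37 °C. Readout CellTiter-Glo luminescence.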
# HT1080NT lethal: qHTS for induction of synthetic lethality in tumor cells producing 2HG: qHTS for the HT-1080-NT fibrosarcoma cell line. HT-1080-NT fibrosarcoma viability, CellTiter-Glo ATP luminescence, 48 h. Potency, µM (top dose mostly 46.1 µM), actives largely listed as cytotoxic. 360,000 tested, 1.6% active;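 further: NT is the 2HG producing partner of a matched IDH1 knockdown line; nearly all actives have a fitted effect of over 55% in size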
#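 HT-1080-NT fibrosarcoma cells (2HG-overproducing), 750 cells/well in RPMI with 5% FBS, dosed after 2 h and incubated 48 h at 37C. CellTiter-Glo luminescence normalized to DMSO and no-cell wells; concentration-response curves fitted and classed.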
# HT1080 IDH1KD tx: qHTS for induction of synthetic lethality in tumor cells producing 2HG: qHTS for the HT-1080-IDH1KD cell line; HT-1080 IDH1 knockdown viability, ATP luminescence, 48 h; Potency, µM (doses to about 46.1 µM), actives largely listed as cytotoxic; 360,000 tested, 2% active
#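 Cytotoxicity counter-line: IDH1KD HT-1080, 48 h, CellTiter-Glo. Curves classed by r2, magnitude and activity.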
# Hits are given with their value; 0 = inactive; ? = inconclusive; - = no result given; [ ] = another dose, or the depositor's remark. Unless noted, the call rests on the fitted dose curve; in most records, active means well fitted curve in the direction sought with a large enough effect; inconclusive means small, poorly fitted or top-dose-only effect, or another doubt; inactive means no such curve, though single readings can be large; an effect the other way counts as inactive or inconclusive.
SMILES,IL1B secr inh,TDP1 cell CPT,TDP1 cell noCPT,HT1080NT lethal,HT1080 IDH1KD tx
O=S(=O)(NCc1ccccc1Cl)c1ccc(-c2cnc(C3CC3)o2)cc1,-,3.66µM,2.91µM,-,-
O=C(Nn1c(-c2ccc(Br)cc2)nc2ccccc2c1=O)c1ccncc1,0,0,0,0,0
CCCCCn1c(=O)[nH]c2cc(C(=O)NC3CCN(Cc4ccccc4)CC3)ccc2c1=O,0,?,?,0,0
COc1ccc(C2C(C#N)=C(C)NC3=C2C(=O)CC(C)(C)C3)cc1 (centres undefined),0,0,0,0,0
COC(=O)c1scc(-c2ccc(C)cc2)c1S(=O)(=O)N1CCN(c2ccc(C(C)=O)cc2)CC1,-,23µM,?,-,-
COc1cc(OC)c(C(=O)COc2ncnc3ccccc23)c(OC)c1,0,?,?,0,0
COc1ccc(NC(=O)CSc2nc(-c3ccc(OC)c(OC)c3)[nH]c2-c2ccc(C)cc2)cc1,-,5.8µM,?,-,-
COc1cc(O)c(C(CC(=O)N2CCN(c3ccccc3)CC2)c2ccc(N(C)C)cc2)c(OC)c1 (centres undefined),0,23µM,0,0,0
Cc1cc(C)n(Cc2cc(C(=O)O)c3ccccc3n2)n1,0,0,0,0,0
CCOc1ccc(CN(C)CC(=O)Nc2ccc3c(c2)CCC3)cc1OC,0,?,16.4µM,0,0
Nc1nc2c(Br)ccc(Br)c2cc1C(=O)NCc1cccc2ccccc12,0,?,?,0,16µM
Cc1ccc(CS(=O)(=O)CC(C)(O)c2ccccc2)cc1 (centres undefined),0,0,0,0,0
NS(=O)(=O)c1ccc(-n2nncc2-c2ccco2)cc1,0,0,0,?,0
COc1ccc(N2CCN(C(=O)c3c(C)nn(-c4ccccc4)c3C)CC2)cc1,0,?,?,0,0
Cc1ccc(S(=O)(=O)c2ccc(C)cc2)cc1,0,0,0,0,0
Cc1ccc(NC(=O)C(c2ccccc2)N2Cc3ccccc3C2=O)cc1Cl (centres undefined),-,?,0,-,-
c1nc(SSc2ncnc3nc[nH]c23)c2[nH]cnc2n1,?,5.8µM,7.31µM,2.31µM,1.3µM
CCOc1c2ccc(C(=O)NCCCCc3ccccc3)cc2nn1CC,0,0,0,0,0
CCOc1cc(C(=O)CSc2nnc(CNc3ccc(Cl)cc3)o2)ccc1NC(=O)CC,-103,?,?,0,?
O=S(=O)(/C=C/C=C/S(=O)(=O)c1ccccc1)c1ccccc1,-101,0.026µM,0.046µM,?,1.3µM
CN(C)CC/C=C1\c2cc(F)ccc2CSc2ccccc21,-56.9,?,?,0,0
Cc1cc2ccccc2n1CCNC(=O)c1cccs1,0,0,?,0,0
Cc1cc(N2CCN(C(=O)Oc3ccc([N+](=O)[O-])cc3)CC2)c2ccccc2n1,0,?,18µM,?,?
CCCCN(CC)C(=O)CCCn1c(=O)c2cccn2c2ccccc21,-,?,21µM,-,-
CCOC(=O)C1CCCN(C(=O)CNC(=O)c2ccc(Br)o2)C1 (centres undefined),0,0,0,0[9.24 µM],0
SMILES,IL1B secr inh,TDP1 cell CPT,TDP1 cell noCPT,HT1080NT lethal,HT1080 IDH1KD tx
COc1cccc(-c2nc(N3CCN(C)CC3)c3ccccc3n2)c1O,-98,0,16µM,0,15µM
COCC(=O)Nc1cc(C(=O)N[C@H]2CCCCNC2=O)c2c(c1)nc(-c1ccncc1)n2C,-,0[9.04 µM],0,-,-
COc1ccc(-c2csc(NC(C)c3nc4cc(C(F)(F)F)ccc4n3CCOCCO)n2)cc1 (centres undefined),?,16µM,18µM,0,?
O=C(Nc1ccc(F)c(Cl)c1)c1cc(C2CCCCN2C(=O)CCCc2ccccc2)on1 (centres undefined),0,?,18µM,0,0
COc1ccc(NC(=O)c2c3c(nc4ccccc24)CCC3)cc1,0,0,0,0[9.24 µM],0
c1ccc(-c2csc3ncnc(NCCCN4CCOCC4)c23)cc1,0,12µM,13µM,0,?
CCOC1=C2[C@H](c3ccccc3)N(S(=O)(=O)c3ccc(C)cc3)[C@H](C(C)C)[C@H]2n2c(=O)n(-c3ccccc3)c(=O)n2C1,0,0,0,0,0
CC(Sc1nc2c(c(=O)[nH]1)CCCC2)C(=O)Nc1ccc(Br)cn1 (centres undefined),0,23.1µM,16.4µM,0,0

# Screening data from PubChem.
